# Screen size: about 5,500 compounds; about 2,000 (36%) were called active. Another 18% or so got no clear call; they are omitted. Some of the results follow. A number with no mark means an inactive call. Rule as the data show it: active = normalized growth mostly below about 0.91 (no sharp cut-off); inconclusive = no clear call, values can overlap the other calls; inactive = mostly above about 0.92.
# Test: chemical genetic growth profiling, strain panel (AID 1159580);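 also: tested at 20 µM; growth read once vehicle control cultures reached saturation at 30 °C; 1 = growth at the plate median or of vehicle wells; lower values mean less growth of the strain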
# Conditions: growth OD
structure (smiles),measurement,setting,value
CNc1ccc(C(=O)CC(O)CCC(C)C2OC(=O)CC(O)CC(=O)CC(O)CC(O)CC(O)CC(O)CC3(O)CC(O)C(C(=O)OC)C(CC(OC4OC(C)C(O)C(N)C4O)/C=C/C=C/C=C/C=C/C=C/C=C/C=C/C2C)O3)cc1 (stereo unspecified),normalized growth,"S. cerevisiae deletion strains, locus YAL013W, strain DEP1, active compounds read low",0.0566 (active)
same,normalized growth,"S. cerevisiae deletion strains, locus YBR021W, strain FUR4, active compounds read low",0.0931 (active)
same,normalized growth,"S. cerevisiae deletion strains, locus YBR229C, strain ROT2, active compounds read low",0.0524 (active)
same,normalized growth,"S. cerevisiae deletion strains, locus YCL029C, strain bik1, active compounds read low",0.0837 (active)
same,normalized growth,"S. cerevisiae deletion strains, locus YDL035C, strain GPR1, active compounds read low",0.0535 (active)
same,normalized growth,"S. cerevisiae deletion strains, locus YDL074C, strain BRE1, active compounds read low",0.0938 (active)
same,normalized growth,"S. cerevisiae deletion strains, locus YDL101C, strain DUN1, active compounds read low",0.0651 (active)
same,normalized growth,"S. cerevisiae deletion strains, locus YDL134C, strain PPH21, active compounds read low",0.0946 (active)
same,normalized growth,"S. cerevisiae deletion strains, locus YDL185W, strain tfp1, active compounds read low",0.056 (active)
same,normalized growth,"S. cerevisiae deletion strains, locus YDL192W, strain arf1, active compounds read low",0.0619 (active)
same,normalized growth,"S. cerevisiae deletion strains, locus YDR101C, strain arx1, active compounds read low",0.0612 (active)
same,normalized growth,"S. cerevisiae deletion strains, locus YDR150W, strain NUM1, active compounds read low",0.0603 (active)
same,normalized growth,"S. cerevisiae deletion strains, locus YDR162C, strain NBP2, active compounds read low",0.0526 (active)
same,normalized growth,"S. cerevisiae deletion strains, locus YDR318W, strain mcm21, active compounds read low",0.0791 (active)
same,normalized growth,"S. cerevisiae deletion strains, locus YDR388W, active compounds read low",0.0583 (active)
same,normalized growth,"S. cerevisiae deletion strains, locus YDR502C, strain sam2, active compounds read low",0.0726 (active)
same,normalized growth,"S. cerevisiae deletion strains, locus YEL061C, strain CIN8, active compounds read low",0.133 (active)
same,normalized growth,"S. cerevisiae deletion strains, locus YER110C, active compounds read low",0.11 (active)
same,normalized growth,"S. cerevisiae deletion strains, locus YER155C, strain BEM2, active compounds read low",0.0648 (active)
same,normalized growth,"S. cerevisiae deletion strains, locus YER167W, strain BCK2, active compounds read low",0.0539 (active)
same,normalized growth,"S. cerevisiae deletion strains, locus YGL078C, strain dbp3, active compounds read low",0.0564 (active)
same,normalized growth,"S. cerevisiae deletion strains, locus YGL086W, strain mad1, active compounds read low",0.0591 (active)
same,normalized growth,"S. cerevisiae deletion strains, locus YGL248W, strain PDE1, active compounds read low",0.11 (active)
same,normalized growth,"S. cerevisiae deletion strains, locus YGR078C, strain PAC10, active compounds read low",0.0538 (active)
same,normalized growth,"S. cerevisiae deletion strains, locus YGR135W, strain pre9, active compounds read low",0.0705 (active)
same,normalized growth,"S. cerevisiae deletion strains, locus YGR229C, strain SMI1, active compounds read low",0.0606 (active)
same,normalized growth,"S. cerevisiae deletion strains, locus YGR252W, strain gcn5, active compounds read low",0.194 (active)
same,normalized growth,"S. cerevisiae deletion strains, locus YHR030C, strain SLT2, active compounds read low",0.0491 (active)
same,normalized growth,"S. cerevisiae deletion strains, locus YHR079C, strain IRE1 (second series), active compounds read low",0.0787 (active)
same,normalized growth,"S. cerevisiae deletion strains, locus YHR094C, strain hxt1, active compounds read low",0.119 (active)
same,normalized growth,"S. cerevisiae deletion strains, locus YHR129C, strain ARP1, active compounds read low",0.0557 (active)
same,normalized growth,"S. cerevisiae deletion strains, locus YHR200W, strain rpn10, active compounds read low",0.0615 (active)
same,normalized growth,"S. cerevisiae deletion strains, locus YIL066C, strain RNR3, active compounds read low",0.12 (active)
same,normalized growth,"S. cerevisiae deletion strains, locus YIL073C, strain SPO22, active compounds read low",0.63 (active)
same,normalized growth,"S. cerevisiae deletion strains, locus YIL125W, strain kgd1, active compounds read low",0.0582 (active)
same,normalized growth,"S. cerevisiae deletion strains, locus YIR030C, strain dcg1, active compounds read low",0.0683 (active)
same,normalized growth,"S. cerevisiae deletion strains, locus YJL095W, strain BCK1, active compounds read low",0.0555 (active)
same,normalized growth,"S. cerevisiae deletion strains, locus YJL134W, strain LCB3, active compounds read low",0.0513 (active)
same,normalized growth,"S. cerevisiae deletion strains, locus YJL168C, strain set2, active compounds read low",0.119 (active)
same,normalized growth,"S. cerevisiae deletion strains, locus YJL187C, strain SWE1 (second series), active compounds read low",0.0564 (active)
same,normalized growth,"S. cerevisiae deletion strains, locus YJR043C, strain POL32, active compounds read low",0.0719 (active)
same,normalized growth,"S. cerevisiae deletion strains, locus YJR075W, strain HOC1, active compounds read low",0.0687 (active)
same,normalized growth,"S. cerevisiae deletion strains, locus YKL009W, strain mrt4, active compounds read low",0.0698 (active)
same,normalized growth,"S. cerevisiae deletion strains, locus YKL068W, active compounds read low",0.0536 (active)
same,normalized growth,"S. cerevisiae deletion strains, locus YKL085W, strain MDH1 (second series), active compounds read low",0.0497 (active)
same,normalized growth,"S. cerevisiae deletion strains, locus YKL085W, strain MDH1, active compounds read low",0.0497 (active)
same,normalized growth,"S. cerevisiae deletion strains, locus YKL190W, strain CNB1, active compounds read low",0.0588 (active)
same,normalized growth,"S. cerevisiae deletion strains, locus YKR001C, strain vps1, active compounds read low",0.0648 (active)
same,normalized growth,"S. cerevisiae deletion strains, locus YLR039C, strain RIC1, active compounds read low",0.0872 (active)
same,normalized growth,"S. cerevisiae deletion strains, locus YLR058C, strain SHM2, active compounds read low",0.0574 (active)
same,normalized growth,"S. cerevisiae deletion strains, locus YLR102C, strain apc9, active compounds read low",0.0963 (active)
same,normalized growth,"S. cerevisiae deletion strains, locus YLR262C, strain YPT6, active compounds read low",0.0942 (active)
same,normalized growth,"S. cerevisiae deletion strains, locus YLR268W, strain sec22, active compounds read low",0.0696 (active)
same,normalized growth,"S. cerevisiae deletion strains, locus YLR330W, strain CHS5, active compounds read low",0.0514 (active)
same,normalized growth,"S. cerevisiae deletion strains, locus YLR342W, strain FKS1 (second series), active compounds read low",0.0823 (active)
same,normalized growth,"S. cerevisiae deletion strains, locus YLR371W, strain rom2, active compounds read low",0.0741 (active)
same,normalized growth,"S. cerevisiae deletion strains, locus YLR418C, strain cdc73, active compounds read low",0.0943 (active)
same,normalized growth,"S. cerevisiae deletion strains, locus YML016C, strain PPZ1, active compounds read low",0.136 (active)
same,normalized growth,"S. cerevisiae deletion strains, locus YML032C, strain rad52, active compounds read low",0.0764 (active)
same,normalized growth,"S. cerevisiae deletion strains, locus YML124C, strain tub3, active compounds read low",0.0593 (active)
same,normalized growth,"S. cerevisiae deletion strains, locus YMR078C, strain ctf18, active compounds read low",0.0766 (active)
same,normalized growth,"S. cerevisiae deletion strains, locus YMR223W, strain ubp8, active compounds read low",0.0693 (active)
same,normalized growth,"S. cerevisiae deletion strains, locus YMR263W, strain SAP30, active compounds read low",0.0638 (active)
same,normalized growth,"S. cerevisiae deletion strains, locus YMR307W, strain GAS1, active compounds read low",0.109 (active)
same,normalized growth,"S. cerevisiae deletion strains, locus YNL067W, strain RPL9B, active compounds read low",0.0557 (active)
same,normalized growth,"S. cerevisiae deletion strains, locus YNL128W, strain TEP1, active compounds read low",0.0601 (active)
same,normalized growth,"S. cerevisiae deletion strains, locus YNL153C, strain GIM3, active compounds read low",0.0467 (active)
same,normalized growth,"S. cerevisiae deletion strains, locus YNL233W, strain BNI4, active compounds read low",0.0536 (active)
same,normalized growth,"S. cerevisiae deletion strains, locus YNL250W, strain rad50, active compounds read low",0.0761 (active)
same,normalized growth,"S. cerevisiae deletion strains, locus YNL271C, strain bni1, active compounds read low",0.0615 (active)
same,normalized growth,"S. cerevisiae deletion strains, locus YNL298W, strain CLA4, active compounds read low",0.0597 (active)
same,normalized growth,"S. cerevisiae deletion strains, locus YNL307C, strain MCK1, active compounds read low",0.0706 (active)
same,normalized growth,"S. cerevisiae deletion strains, locus YNL322C, strain KRE1, active compounds read low",0.0507 (active)
same,normalized growth,"S. cerevisiae deletion strains, locus YNR052C, strain pop2, active compounds read low",0.0636 (active)
same,normalized growth,"S. cerevisiae deletion strains, locus YOL006C, strain TOP1, active compounds read low",0.132 (active)
same,normalized growth,"S. cerevisiae deletion strains, locus YOL012C, strain htz1",0.225
same,normalized growth,"S. cerevisiae deletion strains, locus YOL147C, strain pex11, active compounds read low",0.0576 (active)
same,normalized growth,"S. cerevisiae deletion strains, locus YOR061W, strain CKA2, active compounds read low",0.0583 (active)
same,normalized growth,"S. cerevisiae deletion strains, locus YOR069W, strain VPS5, active compounds read low",0.0477 (active)
same,normalized growth,"S. cerevisiae deletion strains, locus YOR136W, strain idh2, active compounds read low",0.074 (active)
same,normalized growth,"S. cerevisiae deletion strains, locus YOR144C, strain elg1, active compounds read low",0.0585 (active)
same,normalized growth,"S. cerevisiae deletion strains, locus YOR184W, strain ser1, active compounds read low",0.075 (active)
same,normalized growth,"S. cerevisiae deletion strains, locus YOR316C, strain cot1, active compounds read low",0.1 (active)
same,normalized growth,"S. cerevisiae deletion strains, locus YPL055C, strain LGE1, active compounds read low",0.0726 (active)
same,normalized growth,"S. cerevisiae deletion strains, locus YPL241C, strain CIN2, active compounds read low",0.0521 (active)
same,normalized growth,"S. cerevisiae deletion strains, locus YPR119W, strain clb2, active compounds read low",0.0662 (active)
same,normalized growth,"S. cerevisiae deletion strains, locus YPR141C, strain kar3, active compounds read low",0.0657 (active)
same,normalized growth,"S. cerevisiae deletion strains, locus YPR163C, strain tif3, active compounds read low",0.0749 (active)
same,normalized growth,"S. cerevisiae deletion strains, locus YPR167C, strain met16, active compounds read low",0.0645 (active)
same,normalized growth,"S. cerevisiae deletion strains, strain wtn01, active compounds read low",0.061 (active)
same,normalized growth,"S. cerevisiae strains, strain wild type, active compounds read low",0.0494 (active)

# From PubChem BioAssay AID1159580 (chemical genetic matrix, 2015)
